High-throughput results as filed in PubChem BioAssay.
Hits are enriched below; roughly 2.1% of the tested compounds scored in any of these assays.
LDHA inh: LDHA (human) enzyme inhibition; purified LDHA, NADH/diaphorase-resazurin fluorescence; stronger effect = lower value; activity change, % (values are at about 110 or 230 µM); actives 0.15% (n = 480,000); AID 1347041; in the data active = activity change below about -30%;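 also: plate controls were DMSO wells for no effect and wells without enzyme for full effect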
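Enzyme activity of human lactate dehydrogenase 5 (2 nM; 0.06 mM NADH, 0.2 mM pyruvate, 5 min, RT) is measured via a resazurin/diaphorase fluorescence readout of residual NADH.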
D2 PAM-1: human D2 receptor positive allosteric modulation | P14416 | DiscoveRx D2 beta-arrestin cells, luminescence, 90 min; 100% = 57 uM dopamine signal | potentiation, % (test concentration not listed) | actives 0.23% (n = 360,000) | AID 624464; in the data active = potentiation above about 50%
Target sequence (P14416 whole entry, looked up): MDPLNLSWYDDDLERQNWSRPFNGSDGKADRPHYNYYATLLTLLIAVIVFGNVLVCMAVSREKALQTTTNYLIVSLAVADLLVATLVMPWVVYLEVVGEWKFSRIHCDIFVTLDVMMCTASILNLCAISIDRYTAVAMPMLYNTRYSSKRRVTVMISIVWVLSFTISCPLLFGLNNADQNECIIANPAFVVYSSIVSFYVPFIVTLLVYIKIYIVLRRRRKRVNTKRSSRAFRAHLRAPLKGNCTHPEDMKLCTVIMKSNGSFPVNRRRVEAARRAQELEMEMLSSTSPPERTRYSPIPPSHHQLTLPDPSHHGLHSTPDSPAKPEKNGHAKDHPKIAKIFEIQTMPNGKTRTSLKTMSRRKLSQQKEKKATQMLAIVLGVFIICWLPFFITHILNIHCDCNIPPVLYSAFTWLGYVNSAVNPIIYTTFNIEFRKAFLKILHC
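PathHunter beta-arrestin assay in DiscoveRx D2 cells. Compounds were added with an EC20 of dopamine (50 nM final) for 90 min at 37 deg C. Luminescence was read 1 h after detection reagent, with 57 uM dopamine as the EC100 control.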
D2 antagonist: antagonizes the human D2 dopamine receptor; actives 2% (n = 340,000); inhibition, % at 10 µM; HEK293 TREx D2 cells, calcium flux, dopamine EC80; in the data active = inhibition above about 30%; inactive = below that, where a call was filed; also: 0% is about no effect
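Compounds are added to dye-loaded, induced HEK293 T-REx cells coupled to calcium release via D2; after a 3 min kinetic read an EC80 dopamine stimulus is given and fluorescence is recorded for 3 more min.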
D2 ag-1: activates the human D2 dopamine receptor; HEK293 T-REx D2 cells, calcium flux agonist mode; AID 485358; actives 0.53% (n = 340,000); activation, % at 2 µM; P14416;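 active = activation over 3 SD above normal in the single-dose calcium agonist read, cut at about 30% in these data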; also: 0% is about no effect
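In this primary screen, compounds producing a positive calcium signal within 180 s of addition to tetracycline-induced, force-coupled HEK293 Trex D2 cells are flagged; cells are dye-loaded with a no-wash calcium kit beforehand.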
D2 ag-2: agonists of human D2 dopamine receptor (beta-arrestin); actives 0.084% (n = 360,000); P14416; activation, % (concentration not given with the values); DiscoveRx PathHunter D2 beta-arrestin, luminescence, 90 min; 100% = 57 uM dopamine signal; in the data active = activation above about 40%
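DiscoveRx PathHunter D2 beta-arrestin cells (2,100/well) attached overnight, then compound-stimulated 90 min at 37 C in HBSS/10 mM HEPES/0.1% Tween-20 buffer; beta-galactosidase complementation read by luminescence after 1 h at ambient temperature. Dopamine 57 uM final (EC100) as control.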
D2 PAM-2: D2 dopamine receptor (human) potentiation; P14416; HEK293 T-REx D2, calcium flux, EC20 dopamine potentiation; potentiation, % at 10 µM; actives 0.34% (n = 340,000);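 active = potentiation over 3 SD above the plate norm, cut at about 30% in these data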; also: 0% is about no effect
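Primary screen. Calcium kinetics in induced HEK293 T-REx D2 cells: compound pre-addition 180 s, EC20 dopamine, 180 s more.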
An asterisk follows results filed as active; ? = inconclusive; . = no result shown.

SMILES	LDHA inh	D2 PAM-1	D2 antagonist	D2 ag-1	D2 ag-2	D2 PAM-2
CSCc1ccc(C(=O)Nc2ccc(F)cc2Cl)o1	2	.	.	.	.	.
O=C(OCc1c(F)cccc1Cl)c1cccnc1Cl	-6	-7	-5	-2	-2	16
Cc1cc(C(=O)OC(C)C(=O)Nc2nc(-c3ccccc3)cs2)c(C)o1 (stereo not drawn)	3	3	-8	-1	-1	28
COc1cc(/C=C/C(=O)OCC(=O)Nc2ccc(C)cc2[N+](=O)[O-])ccc1O	-2	-6	-28	1	-4	9
Oc1c(CN2CCN(c3ccccc3)CC2)cc(Br)c2cccnc12	2	-18	59*	4	1	-26
Cc1cccc[n+]1CCCCCCCCCC[n+]1ccccc1C	0	-4	-1	0	2	-5
COc1ccc(NC(=O)c2c3c(nc4ccccc24)CCC3)cc1S(=O)(=O)N1CCOCC1	1	13	5	33*	-4	-15
COc1ccc2c(n1)Sc1nc3ccccc3nc1N2	21	2	49*	92*	4	-5
Cc1cc2ncn(/N=C/c3ccc([N+](=O)[O-])s3)c2cc1C	-2	71*	1	3	13	13
CN1/C(=C/C=N/NC(=O)c2ccc([N+](=O)[O-])cc2)C(C)(C)c2ccccc21	0	-7	37*	0	1	-17
CCc1ccccc1NC(=O)Cn1cnc2c(cnn2-c2cc(Cl)ccc2C)c1=O	-15	.	.	.	.	.
O=C(CSc1ccccc1C(=O)O)Nc1ccc2c(c1)OCCCO2	3	.	.	.	.	.
O=C(ONC1=NCCCCC1)c1ccc(Cl)cc1	-5	?	7	1	?	5
CC(C)NCCCOc1ccc(C(C)(C)c2ccccc2)cc1	-32*	-8	-4	0	-3	-11
O=C(O)/C=C/C(=O)N1CCN(S(=O)(=O)c2cccc(C(F)(F)F)c2)CC1	-3	?	31*	0	3	5
FC(F)(F)C(Oc1nc(N2CCOCC2)nc(N2CCOCC2)n1)C(F)(F)F	9	.	.	.	.	.
COc1cc(C(=O)NCCC2=CCCCC2)ccc1OCc1c(C)noc1C	-19	-3	32*	0	-8	-10
COc1cc2c(cc1OC)CN(C(=O)/C=C/c1ccc(F)cc1)CC2	5	-1	-6	-2	3	-2
CCc1ccc(C2CC(=O)NC3=C2C(=O)CC(c2ccc(OC)cc2)C3)cc1 (stereo not drawn)	-3	.	.	.	.	.
COc1ccc(OC)c(C(=O)Oc2cc(Cl)ccc2Cl)c1	1	.	.	.	.	.
COC(=O)C1=C(C)OC(N)=C(C#N)C1c1ccc(C)cc1C (stereo not drawn)	11	.	.	.	.	.
O=C(C[n+]1ccc(-c2ccccc2)cc1)Nc1ccc([N+](=O)[O-])cc1	-1	-9	37*	1	-5	-19
CN(C)C(=O)c1ccc2c(c1[N+](=O)[O-])C(=O)c1ccccc1C2=O	27	68*	.	.	?	.
O=C(NC12CC3CC(CC(C3)C1)C2)N1CCN(c2ccccn2)CC1	-8	-8	31*	36*	1	-2
O=C(Nc1nnc(S(=O)(=O)N2CCCC2)s1)c1ccccc1Cl	-10	-2	35*	-2	-5	-4
SMILES	LDHA inh	D2 PAM-1	D2 antagonist	D2 ag-1	D2 ag-2	D2 PAM-2
NC(=S)NNc1ccccc1	-7	.	.	.	.	.
CCN1CCN(C(=O)c2ccc3c(c2)N(Cc2ccccc2)C(=O)c2ccccc2S3=O)CC1 (stereo not drawn)	0	-15	27	1	-3	-22
Cc1sc2c(c1C)CN(C(C)C)CN2C(=O)c1ccccc1	-1	.	.	.	.	.
Cc1ccc(SCCC(=O)NC(C)C)cc1	-2	-8	32*	1	-3	-11
CC(C)(C)c1ccc(C(=O)N2CCN(Cc3ccccc3)CC2)cc1	0	-47	19	17	-2	-13
COCCN1C(=O)/C(=C/c2ccc(N3CCCC3)cc2C)SC1=S	-1	-8	-24	37*	1	3
COC(=O)c1ccccc1NC(=O)CN1CCN(C23CC4CC(CC(C4)C2)C3)CC1	-5	-19	72*	1	-3	-24
S=C(Nc1ccc(Cl)cc1Cl)NC1CCN(Cc2ccccc2)CC1	-9	-28	75*	2	-2	-26
CCOc1cc(/C=N/NC(N)=O)cc(Br)c1OCC(=O)Nc1cccc2ccccc12	2	7	17	-2	-8	13
Cc1ccc(-n2c3nc(=O)[nH]c(=O)c-3cc3ccc(Cl)cc32)c(C)c1	-10	.	.	.	.	.
COc1ccc(/C(N)=N/OC(=O)c2c(-c3ccccc3Cl)noc2C)cc1OC	-1	56*	-16	0	?	4
CC(NC(=O)/C(=C\c1cccc(Br)c1)NC(=O)c1ccco1)C(=O)O (stereo not drawn)	2	.	.	.	.	.
CCN(CC)c1ccc2c(c1)oc(=O)c1c(Cl)cc(=O)oc12	1	-33	51*	48*	-5	-5
Cc1cc(/C=C/C(=O)c2ccccc2F)cc(C)c1O	1	.	.	.	.	.
COc1ccc(-c2cc3ccccc3oc2=O)cc1NC(=O)c1ccc(Br)o1	0	-14	-6	1	-6	-8
Cc1cc(NC(=O)CSCC(=O)Nc2cc(C(F)(F)F)ccc2N2CCCC2)no1	-4	-19	-3	0	-6	4
COc1ccc(N2CCN(C(=O)c3cc(S(=O)(=O)N4CCCCCC4)ccc3OC)CC2)cc1	3	-21	40*	0	-2	-9
COc1ccc(CN2Cc3cccc4c3[C@@H](CC2=O)[C@H](O)[C@H](O)C4)cc1	0	0	-18	0	-1	-4
COc1ccccc1CCNC(=O)C(=O)NCC1OCCCN1S(=O)(=O)c1cc(C)ccc1C (stereo not drawn)	-4	-11	34*	-1	-2	-1
COc1ccc(CN2CCSCC2)c(OC)c1C	-16	-11	-17	-1	-4	-6
CCc1cc(C(=O)NCC(c2cccs2)N2CCOCC2)sc1C (stereo not drawn)	-1	-38	31*	0	-2	-5
C=CCc1c(C)nc(Nc2nc(C)c3ccccc3n2)[nH]c1=O	-3	.	.	.	.	.
Cc1c(C(=O)NCCC2=CCCCC2)oc2ccc(S(=O)(=O)N3CCOCC3)cc12	4	19	5	0	-1	-3
C=CCOc1ccccc1CN1CCC(Cc2ccccc2)CC1	-18	-15	31*	-1	-3	-12
COc1ccc(CCNC(=O)CSC2=NS(=O)(=O)c3ccccc3N2)cc1OC	-9	-17	-3	0	0	3
